The values below come from PubChem BioAssay.

Activity calls are given as the source filed them.

For assay [1], the target named is Albumin (Bos taurus) (UniProt P02769). In words: compounds binding labelled BSA control protein – biochemical, small-molecule microarray, Alexa647 label, 635/667 nm fluorescence, artefact control for SMM control protein annotation, profiling panel (AID 1118).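 Also: score merges 667 nm emission intensity and signal-to-noise per printed compound spot.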 As to conditions: BSA-A647 binding, fluorescence 635 nm, higher = more signal.
Sequence of Albumin (Bos taurus) (P02769 whole entry, looked up): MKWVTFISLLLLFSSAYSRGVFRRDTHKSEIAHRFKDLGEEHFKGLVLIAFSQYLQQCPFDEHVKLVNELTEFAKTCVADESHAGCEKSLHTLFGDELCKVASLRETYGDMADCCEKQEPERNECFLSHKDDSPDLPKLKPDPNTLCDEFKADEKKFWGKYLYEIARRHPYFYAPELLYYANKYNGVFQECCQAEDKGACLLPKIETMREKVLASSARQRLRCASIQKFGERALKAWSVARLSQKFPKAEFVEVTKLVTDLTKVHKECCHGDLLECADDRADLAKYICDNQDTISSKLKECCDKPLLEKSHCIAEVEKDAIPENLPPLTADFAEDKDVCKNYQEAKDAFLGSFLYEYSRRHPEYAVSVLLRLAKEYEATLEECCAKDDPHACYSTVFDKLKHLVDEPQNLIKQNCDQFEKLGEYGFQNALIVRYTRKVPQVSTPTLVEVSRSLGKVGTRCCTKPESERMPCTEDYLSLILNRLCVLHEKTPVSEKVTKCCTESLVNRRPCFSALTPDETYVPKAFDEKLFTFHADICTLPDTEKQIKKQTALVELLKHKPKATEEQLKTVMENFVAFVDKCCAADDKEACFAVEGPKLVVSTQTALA
Assay [2] can be described thus: probe aXIP binding to arrayed compounds – biochemical, NeuroSMM set, 635/667 nm fluorescence, primary screen (AID 1119).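 Also: probe is the protein aXip251-270 applied at 1 µg/mL to compound-printed slides; binding of probe to printed compounds measured as 667 nm fluorescence plus signal to noise.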 To be noted: small-molecule microarray, higher = more signal, called active from +8 up or from −8 down.
Assay [3] can be described thus: probe aNOTCH3 binding on compound microarray – biochemical, small-molecule microarray, 635/667 nm fluorescence, primary screen (AID 1120).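 Also: probe is a biotin-tagged antibody raised against NOTCH3 rather than NOTCH3 protein; score merges spot fluorescence near 667 nm with spot signal to noise.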 To be noted: higher = more signal.
The nature of assay [4]: probe aNOTCH2 binding on compound microarray – biochemical, small-molecule microarray, 635/667 nm fluorescence, primary screen (AID 1121).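 Also: score merges feature fluorescence read at 667 nm with its signal to noise.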 As to conditions: higher = more signal.
For assay [5], the target named is Carbonic anhydrase 2 (Homo sapiens) (UniProt P00918). The assay can be described thus: compounds binding carbonic anhydrase 2 – biochemical, small-molecule microarray, Alexa647-labelled CAII, profiling panel (AID 1122). To be noted: CAII-A647 binding fluorescence, higher = more signal.
Assay [6] can be described thus: COS7 lysate on small-molecule microarray, probe aHis, 635 nm (AID 1123).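 Also: z-score combines 667nm fluorescence intensity with signal-to-noise per printed compound spot.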 As to conditions: COS7 cell lysate, fluorescence, higher = more signal.
Assay [7] in a line: probe aLAP1 signal on lysate-treated microarray – cell lysate, small-molecule microarray, COS7 lysate, primary screen (AID 1124).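 Also: lysate comes from COS7 cells expressing LAP1 and is applied at 0.3 µg/mL; score merges spot fluorescence near 667 nm with signal-to-noise over triplicate slides.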 To be noted: probe aLAP1, fluorescence, higher = more signal.
The test system of assay [8] is Sam68 (KHDRBS1). In words: compounds binding KHDRBS1 protein – biochemical, small-molecule microarray, 635 nm fluorescence, primary screen (AID 1125).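 Also: score merges 667 nm channel intensity with signal to noise over triplicate slides.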 To be noted: higher = more signal.
The subject of assay [9] is Chordin-like protein 2 (CHRDL2). In words: compounds binding chordin-like 2 – biochemical, small-molecule microarray, 635 nm fluorescence, primary screen (AID 1126).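 Also: printed compound slides probed with Chrdl2 protein at 4 µg/mL for 1 h at 4 C; score merges 667 nm emission intensity with signal to noise over three replicate slides.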 To be noted: fluorescence 635 nm, higher = more signal.
Assay [10] concerns the target Concanavalin-A (Canavalia ensiformis) (UniProt P02866). The assay can be described thus: compounds binding concanavalin A lectin – biochemical, small-molecule microarray, Alexa647 label, 635 nm, artefact control for SMM control protein annotation, primary screen (AID 1127).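 Also: z combines 667 nm emission intensity with signal-to-noise across three replicate slides.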 To be noted: ConA-A647 binding fluorescence, higher = more signal.
The nature of assay [11]: compounds binding Alexa647 anti-His antibody – biochemical, small-molecule microarray, 635 nm fluorescence, artefact control for SMM control protein annotation, primary screen (AID 1128).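 Also: score merges feature fluorescence with signal-to-noise for each printed compound spot.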 As to conditions: higher = more signal.
In assay [12] the test system is Human papillomavirus type 1a E7 protein (residues 1-88). The assay can be described thus: HPV1a E7 small-molecule binders, primary screen, biochemical, small-molecule microarray, residues 1-88, 635 nm (AID 1129). To be noted: small-molecule microarray binding, fluorescence 635 nm; higher = more signal.
In assay [13] the target is Focal adhesion kinase 1 (Homo sapiens) (UniProt Q05397). The assay can be described thus: PTK2 protein binding on printed compound slides – biochemical, small-molecule microarray, 635/667 nm fluorescence, BSA, DTT, primary screen (AID 1130).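 Also: composite of spot emission at 667 nm and signal to noise over triplicate slides.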 As to conditions: 635 nm fluorescence, higher = more signal.
Sequence of Focal adhesion kinase 1 (Homo sapiens) (Q05397 whole entry, looked up): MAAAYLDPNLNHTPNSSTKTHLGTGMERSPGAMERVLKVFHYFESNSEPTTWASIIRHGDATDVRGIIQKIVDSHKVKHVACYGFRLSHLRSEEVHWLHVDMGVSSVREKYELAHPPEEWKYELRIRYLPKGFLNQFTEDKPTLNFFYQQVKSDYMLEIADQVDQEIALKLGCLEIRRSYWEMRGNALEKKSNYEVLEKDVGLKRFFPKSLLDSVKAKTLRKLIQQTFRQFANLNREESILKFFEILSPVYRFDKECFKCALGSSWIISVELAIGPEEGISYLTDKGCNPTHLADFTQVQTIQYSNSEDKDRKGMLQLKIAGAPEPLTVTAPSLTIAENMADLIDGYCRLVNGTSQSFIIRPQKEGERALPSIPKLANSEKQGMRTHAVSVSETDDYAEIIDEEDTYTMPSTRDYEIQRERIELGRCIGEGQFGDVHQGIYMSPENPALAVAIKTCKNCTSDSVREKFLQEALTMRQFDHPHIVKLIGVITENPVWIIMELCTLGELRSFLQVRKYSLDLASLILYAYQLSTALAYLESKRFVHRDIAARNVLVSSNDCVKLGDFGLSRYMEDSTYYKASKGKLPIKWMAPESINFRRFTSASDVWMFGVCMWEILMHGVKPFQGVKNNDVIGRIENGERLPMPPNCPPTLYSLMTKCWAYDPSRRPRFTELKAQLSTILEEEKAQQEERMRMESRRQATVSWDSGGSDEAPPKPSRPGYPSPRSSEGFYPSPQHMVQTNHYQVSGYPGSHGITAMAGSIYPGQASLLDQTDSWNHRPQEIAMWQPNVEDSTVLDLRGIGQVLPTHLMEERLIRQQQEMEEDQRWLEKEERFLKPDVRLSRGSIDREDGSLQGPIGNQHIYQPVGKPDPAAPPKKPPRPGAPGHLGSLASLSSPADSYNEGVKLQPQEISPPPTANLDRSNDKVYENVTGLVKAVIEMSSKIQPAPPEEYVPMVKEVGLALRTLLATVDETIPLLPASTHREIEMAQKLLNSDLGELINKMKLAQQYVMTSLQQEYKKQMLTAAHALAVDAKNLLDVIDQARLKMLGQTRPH
The test system of assay [14] is Fibrinogen (Alexa647-labelled). The assay can be described thus: Alexa647-fibrinogen binding to printed small molecules – biochemical, small-molecule microarray, 635/667 nm fluorescence, artefact control for SMM control-protein annotation, profiling panel (AID 1131).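 Also: z-score merges 667 nm fluorescence with per-spot signal-to-noise over triplicate slides.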 As to conditions: fibrinogen-A647 binding fluorescence, higher = more signal.
Assay [15] addresses Follistatin (Homo sapiens) (UniProt P19883). In words: FST protein binding to printed compounds – biochemical, small-molecule microarray, 635/667 nm fluorescence, primary screen (AID 1132). To be noted: 635 nm fluorescence, higher = more signal.
Assay [16] concerns the target Fibroblast growth factor 2 (Homo sapiens) (UniProt P09038). The assay can be described thus: basic fibroblast growth factor binding to printed compounds – biochemical, small-molecule microarray, 635/667 nm fluorescence, primary screen (AID 1133). As to conditions: FGF2, fluorescence 635/667, higher = more signal.
The nature of assay [17]: JC-1 mitochondrial potential readout, lung cancer cells – cell-based, A549, JC-1 fluorescence, basal, 24 h, 100 nL, profiling panel (AID 1138).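 Also: A549 lung adenocarcinoma cells under basal conditions with no added stimulus; test concentration not given here.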 As to conditions: higher = more signal.
Assay [18] has as its system Lefty1. In words: Lefty1 protein binding to printed compounds – biochemical, small-molecule microarray, 635/667 nm fluorescence, primary screen (AID 1139). As to conditions: fluorescence 635/667, higher = more signal.
Assay [19] relates to wheat germ agglutinin (Triticum aestivum), Alexa647-labelled. The assay can be described thus: Alexa647-WGA lectin binding to printed small molecules – biochemical, small-molecule microarray, 635/667 nm fluorescence, artefact control for SMM control-protein annotation, profiling panel (AID 1140).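 Also: score merges 667 nm feature emission with signal to noise over triplicate slides.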 To be noted: WGA-A647 binding, 635 nm fluorescence, higher = more signal.
Assay [20] addresses Luciferin 4-monooxygenase (Photinus pyralis) (UniProt P08659). The assay can be described thus: inhibition of purified Photinus pyralis luciferase – biochemical, luminescence, purified enzyme, 2006 set, primary screen (AID 1141).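 Also: cell-free assay with purified firefly luciferase at 100 ng per well in PBS; test concentration not given here.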 As to conditions: purified firefly luciferase, SteadyGlo luminescence, 30 min; higher = more signal, called active from +8 up or from −8 down.

Sequence of Fibroblast growth factor 2 (Homo sapiens) (P09038 whole entry, looked up): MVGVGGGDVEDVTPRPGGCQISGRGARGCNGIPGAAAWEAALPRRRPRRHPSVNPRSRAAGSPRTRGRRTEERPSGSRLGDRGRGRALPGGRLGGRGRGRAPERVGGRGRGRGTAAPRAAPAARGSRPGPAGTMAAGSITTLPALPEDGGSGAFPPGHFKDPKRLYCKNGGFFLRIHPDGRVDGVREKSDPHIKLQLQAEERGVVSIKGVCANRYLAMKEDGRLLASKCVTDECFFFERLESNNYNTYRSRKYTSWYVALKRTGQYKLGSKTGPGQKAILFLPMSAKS
Sequence of Concanavalin-A (Canavalia ensiformis) (P02866 whole entry, looked up): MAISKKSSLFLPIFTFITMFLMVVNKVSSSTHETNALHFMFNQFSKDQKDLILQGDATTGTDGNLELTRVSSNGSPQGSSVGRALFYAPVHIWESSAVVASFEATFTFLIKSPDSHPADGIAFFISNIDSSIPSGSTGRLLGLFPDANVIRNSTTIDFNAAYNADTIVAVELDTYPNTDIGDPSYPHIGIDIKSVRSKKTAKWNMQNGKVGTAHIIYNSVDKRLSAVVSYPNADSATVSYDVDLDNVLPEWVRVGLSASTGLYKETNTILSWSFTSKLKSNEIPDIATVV
Sequence of Luciferin 4-monooxygenase (Photinus pyralis) (P08659 whole entry, looked up): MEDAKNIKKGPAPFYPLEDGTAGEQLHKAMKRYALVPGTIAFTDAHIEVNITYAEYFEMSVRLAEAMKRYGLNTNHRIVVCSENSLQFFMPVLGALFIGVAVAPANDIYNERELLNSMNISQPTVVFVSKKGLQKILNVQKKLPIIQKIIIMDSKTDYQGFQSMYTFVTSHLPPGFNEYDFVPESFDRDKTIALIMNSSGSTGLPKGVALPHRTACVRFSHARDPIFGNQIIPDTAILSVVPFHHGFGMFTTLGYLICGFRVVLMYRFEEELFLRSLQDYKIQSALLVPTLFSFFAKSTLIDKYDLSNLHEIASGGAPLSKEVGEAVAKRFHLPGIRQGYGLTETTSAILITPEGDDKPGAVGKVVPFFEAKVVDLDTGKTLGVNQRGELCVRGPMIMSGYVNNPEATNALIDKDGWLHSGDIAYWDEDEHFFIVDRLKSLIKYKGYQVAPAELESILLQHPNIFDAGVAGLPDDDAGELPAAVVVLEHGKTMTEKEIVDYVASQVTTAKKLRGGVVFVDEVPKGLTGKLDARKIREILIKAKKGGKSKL
Sequence of Follistatin (Homo sapiens) (P19883 whole entry, looked up): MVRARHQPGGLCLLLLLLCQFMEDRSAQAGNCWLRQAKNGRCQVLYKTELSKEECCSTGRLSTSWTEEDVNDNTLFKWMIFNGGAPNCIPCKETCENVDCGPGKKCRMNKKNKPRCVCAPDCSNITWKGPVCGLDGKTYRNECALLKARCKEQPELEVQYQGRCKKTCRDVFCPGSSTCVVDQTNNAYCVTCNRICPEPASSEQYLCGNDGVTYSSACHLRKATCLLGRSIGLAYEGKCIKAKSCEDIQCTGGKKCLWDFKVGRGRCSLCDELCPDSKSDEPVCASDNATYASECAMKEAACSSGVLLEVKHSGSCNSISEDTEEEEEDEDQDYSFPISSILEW

In the case of `C=C(/C(=C/C[C@@H](OC(C)=O)c1ccc(CO)o1)c1cnc2ccccc2c1)C(C)C`, the composite z-score in assay [1] was -0.243; in assay [3], 0.12; in assay [4], -0.0771; in assay [5] it was 0.815; in assay [6] it was 1.5; in assay [7] it was 1.11. In addition, the composite z-score in assay [8] is 1.3; in assay [9], 0.847; in assay [10], 0.971; in assay [11], 0.452; in assay [12], 1.23; in assay [13], 0.88. In addition, the composite z-score in assay [14] came to 0.594; in assay [15], 1.4; in assay [16], 1.9; in assay [18] it was 1.37; in [19], 0.463. Further, in [2], the composite Z-score is 1.64 (inactive). In addition, the z-score is -0.527 in assay [17] and -3.13 (inactive) in assay [20].
Take `C#C[C@H]1Oc2ccccc2S(=O)(=O)N2CCC[C@@H]12`: the composite z-score in [1] was -1.3; in assay [3], 0.0026; in assay [4], -0.0548; in assay [5], -0.156; in assay [6], -0.117; in [7] it was 0.0504. For the same compound, the composite z-score in [8] is -0.399; in assay [9] it was 0.839; in assay [10] it was -1.55; in assay [11] it was -0.233; in assay [12], -0.704; in assay [13] it was -0.434. The composite z-score is -0.597 in [14]; 0.963 in [15]; 0.0278 in [16]; 1.51 in assay [18]; -0.719 in assay [19]. For the same compound, in assay [2], the composite Z-score was -0.0662 (inactive). Also, the z-score in assay [17] is 0.092; in [20], 0.119 (inactive).
In the case of `C=CC[C@]1(C(=O)NCCN2CCOCC2)N=C(c2ccc(OCCCO)cc2)O[C@H]1c1ccccc1N=[N+]=[N-]`, the composite z-score is 0.927 in [1]; 0.0303 in assay [3]; -0.0359 in assay [4]; 0.691 in [5]; 1.55 in assay [6]; 0.811 in assay [7]. Also, the composite z-score worked out at 1.24 in [8]; 0.663 in assay [9]; 0.563 in assay [10]; 1.5 in assay [11]; 1.16 in [12]; 0.0147 in assay [13]. In addition, the composite z-score in assay [14] was 0.772; in [15], 1.32; in [16] it was 0.931; in [18], -0.367; in assay [19], 0.455. The composite Z-score in [2] was 0.581 (inactive). Also, the z-score in assay [17] is 0.98; in assay [20] it was -8.62 (active).
Take `Cc1cc(C)c(C(O)C2C=CC3C(=O)NC(=O)C3N2Nc2ccccn2)c(C)c1` (stereo not given): the composite z-score is 0.63 in assay [1]; 0.148 in [3]; 0.139 in [4]; 0.422 in [5]; 1.09 in assay [6]; 0.751 in assay [7]. Also, the composite z-score in [8] is 0.785; in assay [9] it was -0.907; in assay [10] it was 0.049; in assay [11], 0.735; in assay [12], 1.03; in assay [13] it was 0.471. Moreover, the composite z-score in [14] was 0.925; in [15], 1.11; in assay [16] it was -0.719; in assay [18] it was 0.0668; in assay [19], 0.994. For the same compound, in [2], the composite Z-score is -0.0521 (inactive). The z-score in assay [17] was 0.513; in assay [20], -1.56 (inactive).
For the compound `O=C1c2ccccc2[C@](Cc2ccccc2I)(C(=O)O)[C@H](c2ccc(CO)cc2)N1Cc1ccccc1C(F)(F)F`, the composite z-score was 0.449 in [1]; -0.0647 in [3]; -0.106 in [4]; 0.583 in assay [5]; 1.91 in [6]; 1.77 in assay [7]. Besides, the composite z-score is 0.431 in [8]; -0.697 in assay [9]; 0.918 in assay [10]; 1.3 in [11]; 1.09 in assay [12]; 0.425 in assay [13]. Moreover, the composite z-score in assay [14] was 0.9; in [15] it was 0.72; in assay [16], -0.238; in assay [18], -0.374; in assay [19], 1.12. For the same compound, in assay [2], the composite Z-score was -0.249 (inactive). In addition, the z-score in [17] is -0.635; in assay [20], 0.63 (inactive).
On to `C=C[C@H](OC)[C@@H](OC(=O)Nc1ccc(SC)cc1)c1ccc(OCCO)cc1`, for which the composite z-score in assay [1] is 0.383; in assay [3] it was -0.15; in assay [4], -0.0956; in assay [5], 0.503; in assay [6], 1.45; in assay [7] it was 0.503. Besides, the composite z-score in [8] amounted to 0.904; in [9], 0.0669; in [10], 0.713; in assay [11] it was 3.12; in assay [12] it was 1.22; in [13] it was 0.39. The composite z-score in [14] was -0.332; in assay [15], 0.236; in assay [16] it was 0.453; in [18], -0.444; in assay [19], 0.833. Moreover, in assay [2], the composite Z-score is 0.651 (inactive). Also, the z-score in assay [17] was -1.56; in assay [20], -1.94 (inactive).
